According to PubChem BioAssay (NCI):
The panel holds about 83,000 compounds, 20% with a hit somewhere; the sample as a whole holds those more often.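 Cell lines were cultured in 96-well plates, exposed to a single compound concentration, and assessed for percent growth 48 hours later.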 Activity calls are given as the source filed them. The calls were made as follows: active = growth percent below 10; inactive = the rest.

system: SF-268 CNS; assay: NCI-60 one-dose screen, 48 h (100 = growth as untreated, 0 = no growth, -100 = all killed); conditions: 10 µM unless noted

Row | SMILES | growth
1 | CC(Nc1c(C#N)cnc2ccc(-c3cnc(N)nc3)cc12)c1ccccc1 (stereo unspecified) | 13.4% (inactive)
2 | C=CCn1c(SCC(=O)Nc2ccc(C(=O)/C=C/c3ccc(Cl)cc3)cc2)nnc1-c1c[nH]c2ccccc12 | 64% (inactive)
3 | CCCCCc1ccc(S(=O)(=O)Nc2cccc(-c3csc(NC(=O)CN4CCN(C)CC4)n3)c2)cc1 | 78.4% (inactive)
4 | O=C(NCc1ncc[nH]1)c1ccc(-c2nc3ccc4[nH]ncc4c3c3c2CCCC3)cc1 | 3.81% (active)
5 | Cc1c(Cl)cccc1S(=O)(=O)Nc1ccc2c(c1)C(=O)N(C1CCC(=O)NC1=O)C2=O (stereo unspecified) | 82.1% (inactive)
6 | COC(=O)C1(C)CCC[C@]2(C)[C@H]3C[C@H]4C(C(C)C)=C[C@]3(CC[C@@H]12)[C@H]1[C@@H]4[C@@H](OC(=O)c2ccco2)CC[C@@H]1OC(=O)c1ccco1 (stereo partly specified) | 108% (inactive)
